SMILES strings stand for the structures.

The record followed here is ChEMBL document CHEMBL3988442, “University of Dundee, Small-Polar-MMV Screening Library” (2021).

The target in experiment [1] is T1, Aspartate--tRNA(Asp/Asn) ligase (Mycobacterium tuberculosis (strain ATCC 25618 / H37Rv)) (UniProt P9WFW3). Also: in the data most compounds retested in dose-response had high values.
T1 sequence (whole entry): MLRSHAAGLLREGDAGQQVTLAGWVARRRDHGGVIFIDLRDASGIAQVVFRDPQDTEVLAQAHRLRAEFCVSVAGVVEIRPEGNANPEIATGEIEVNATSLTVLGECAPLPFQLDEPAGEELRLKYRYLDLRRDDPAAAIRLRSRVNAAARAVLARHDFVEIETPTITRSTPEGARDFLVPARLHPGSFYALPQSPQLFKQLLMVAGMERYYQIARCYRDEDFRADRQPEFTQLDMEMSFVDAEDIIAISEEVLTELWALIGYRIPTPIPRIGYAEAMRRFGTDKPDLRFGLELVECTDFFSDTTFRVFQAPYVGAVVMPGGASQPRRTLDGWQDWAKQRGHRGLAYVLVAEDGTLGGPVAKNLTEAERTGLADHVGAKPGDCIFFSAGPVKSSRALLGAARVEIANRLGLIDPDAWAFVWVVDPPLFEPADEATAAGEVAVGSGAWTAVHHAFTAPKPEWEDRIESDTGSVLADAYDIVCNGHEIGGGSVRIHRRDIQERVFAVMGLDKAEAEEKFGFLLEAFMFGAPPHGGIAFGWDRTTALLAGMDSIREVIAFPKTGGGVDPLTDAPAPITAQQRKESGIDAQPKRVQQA
Kind of experiment: Assay for Asp RNA synthetase-1 from Mycobacterium tuberculosis. Type of experiment: functional. The arrangement: scale not given: direction of the effect not stated beside the values. The following applies: 30 µM.

For experiment [2], the target named is Shiga toxin 2 (Escherichia coli O157:H7) (UniProt P09385+P09386). Briefly: E. coli 0.157:H7 Shiga Toxin SOP - stx2 screening assay. The following applies: 30 µM. Type of experiment: functional. On the set-up: scale not given: direction of the effect not stated beside the values.

As for `CCn1c(=O)nc2n1C(=O)N(c1cccc(Cl)c1)C2`, the results for the Percent Effect in experiment [1] and in experiment [2] were 0.929% and -43.9%, respectively.
Regarding `CC(C)(NCC(=O)NCC(F)(F)F)c1ccc2c(c1)OCCO2`, the results for the Percent Effect in experiment [1] and in experiment [2] were -0.335% and 22.1%, respectively.
As for `c1ccc2cc(OCCN3CCOC(Cn4cncn4)C3)ccc2c1` (stereo unspecified), the Percent Effect in experiment [1] was -2.92%; in experiment [2], -29.2%.
As for `O=C(N1CCCC1)N1CCC2(CCCN(CCOc3ccccc3)C2)C1` (stereo unspecified), the Percent Effect was -0.364% in experiment [1] and -4.82% in experiment [2].
As for `O=C(c1ccc2c(c1)OCO2)N1CCC[C@]2(C[C@H](OCC3CC3)CO2)C1`, the Percent Effect in experiment [1] is 1.07%; in experiment [2], 5.01%.
The matching figures for `COCCN1CCCN(C(=O)NC(C)Cn2ccnc2)CC1` (stereo unspecified): -1.32% and -14.7%.
In the case of `CC(=O)N(C)c1nc(CN2CCOC(Cn3cc(C)cn3)C2)cs1` (stereo unspecified), the Percent Effect in experiment [1] is -3.86%; in experiment [2], -9.15%.
Turning to `CC(C)CCc1noc(CN2CCCN(C(=O)c3ccco3)CC2)n1`, the values for the Percent Effect in experiment [1] and in experiment [2] were -1.32% and -9.12%, respectively.
The matching figures for `COc1ccccc1CCNC(=O)CN1CCCC1c1noc(C)n1` (stereo unspecified): -3.12% and 34.4%.
Consider `Cc1ccc(C(O)CNC(=O)NCc2nc(C)cs2)cc1` (stereo unspecified), for which the values for the Percent Effect in experiment [1] and in experiment [2] were -0.636% and 1.54%, respectively.
For `COC(=O)c1cccc(NC(=O)CCn2nc(-c3cccs3)oc2=O)c1`, the Percent Effect was 1.89% in experiment [1] and 18.1% in experiment [2].
On to `CS(=O)(=O)c1ccc(CNC(=O)N2CCC(c3ccccc3)CC2)cc1`, for which the figures for the Percent Effect in experiment [1] and in experiment [2] were -2.06% and 7.64%, respectively.
The matching figures for `Cc1ccc(C(=O)N2CCN(Cc3ccsc3)CC2)n1C`: 1.28% and 3.04%.
Take `CC(C)C(=O)N1CCC(c2nc(O)cc(-c3ccncc3)n2)CC1`: the values for the Percent Effect in experiment [1] and in experiment [2] were -2.46% and 3.51%, respectively.
The corresponding values for `Cc1occc1C(=O)N1CCC2(CCC(=O)N(CC(N)=O)C2)CC1` are -2.4% and -17.1%.
As for `CN(C)S(=O)(=O)c1ccc(OCCNCCn2cccn2)cc1`, the Percent Effect was -6.56% in experiment [1] and -13.8% in experiment [2].
As to `c1cc(CN2CCCC(c3noc(C4CC4)n3)C2)no1` (stereo unspecified), the Percent Effect in experiment [1] was -0.285%; in experiment [2], 4.12%.
Take `O=C(CC1CCCC1)N1CCCC(c2n[nH]c3nccnc23)C1` (stereo unspecified): the figures for the Percent Effect in experiment [1] and in experiment [2] were -1.74% and 19.5%, respectively.
The corresponding values for `CN(C)c1cc(C(=O)N2CCN(S(C)(=O)=O)CC2)ccn1` are -0.122% and -36.9%.
As for `CCN(CC(=O)NC)S(=O)(=O)N1CCCCCC1`, the Percent Effect was 1.14% in experiment [1] and 6.63% in experiment [2].
Take `O=C1CC(c2ccccc2)c2c(n3ccsc3nc2=O)N1` (stereo unspecified): the figures for the Percent Effect in experiment [1] and in experiment [2] were -1.74% and -13.6%, respectively.
For `CC(=O)N1CCN(C(=O)CN2CCc3c(ncn3C3CC3)C2)CC1`, the Percent Effect is 1.82% in experiment [1] and -27.5% in experiment [2].
Take `Cn1cnc2c1C(COCC1CC1)CN(Cc1ccc3c(c1)OCO3)C2` (stereo unspecified): the Percent Effect in experiment [1] is 0.999%; in experiment [2], -23.1%.
With `COc1ccc(-n2nnc(C(=O)NC(C)C)c2C2CC2)cc1`, the results for the Percent Effect in experiment [1] and in experiment [2] were -4.62% and 10.4%, respectively.
Regarding `COc1ccc(C2SC(C)=Nc3c2c(=O)[nH]n3C2CCCCC2)cc1O` (stereo unspecified), the Percent Effect in experiment [1] was 3.89%; in experiment [2], -40%.
`O=C1CCC2(CCN(Cc3nccs3)CC2)N1Cc1ccccc1`: the Percent Effect in experiment [1] is -2.78%; in experiment [2], 13.1%.
For the compound `CNC(=O)N1C[C@H]2CC[C@@]3(N=C(c4ccccc4)NC3=O)[C@H]2C1`, the figures for the Percent Effect in experiment [1] and in experiment [2] were 4.9% and -20.9%, respectively.
In the case of `O=C1[C@@H]2CCN(Cc3ccoc3)C[C@@H]2OCCN1Cc1cccnc1`, the Percent Effect was -0.368% in experiment [1] and -11.5% in experiment [2].
With `CC(=O)N1CCCN(C(=O)c2csc(-c3ccc(C)cc3C)n2)CC1`, the Percent Effect in experiment [1] was -7.84%; in experiment [2] it was -0.511%.
The corresponding values for `CN(C)S(=O)(=O)N1CCN(C(=O)c2ccc3ccn(C)c3c2)CC1` are -0.254% and 4.4%.
With `COC(=O)NCc1cc2n(n1)CCCN(C(C)=O)C2`, the Percent Effect was -4.82% in experiment [1] and 15.5% in experiment [2].
`Cc1cc(=O)[nH]c(NCCNC(=O)C(c2ccc(F)cc2)N(C)C)n1` (stereo unspecified): the results for the Percent Effect in experiment [1] and in experiment [2] were -2.14% and -65.1%, respectively.
Consider `O=C(CC1CC1)NCc1cc(=O)n2c(n1)CN(Cc1ccoc1)CCC2`, for which the figures for the Percent Effect in experiment [1] and in experiment [2] were -2.64% and -17%, respectively.
`CN(C)C(=O)CN1CCCC2(CCN(c3ccsc3)C2=O)C1` (stereo unspecified): the Percent Effect in experiment [1] was 2.4%; in experiment [2] it was -21.7%.
The matching figures for `O=C(Nc1ccc(F)cc1)N1C[C@H]2CC[C@@H]1CN(Cc1cccnc1)C2`: 0.632% and -26.1%.
For the compound `Cc1cc(C2CCCN2CCCc2nc3ccccc3o2)on1` (stereo unspecified), the Percent Effect in experiment [1] was -0.533%; in experiment [2] it was 28.6%.
On to `CC(O)CN1CCN(C(=O)c2ccn(-c3cccc(Cl)c3)n2)CC1` (stereo unspecified), for which the Percent Effect in experiment [1] is -5.25%; in experiment [2] it was 7.58%.
On to `CCc1nnsc1C(=O)N1CCCN(Cc2nccn2C)CC1`, for which the Percent Effect in experiment [1] was 1.58%; in experiment [2] it was 15.5%.
Consider `O=C(c1cnccn1)N1CCN(Cc2csc(-c3ccccc3)n2)CC1`, for which the Percent Effect in experiment [1] is 1.34%; in experiment [2], 26.4%.
In the case of `CCCn1[nH]cc/c1=N\C(=O)CN1CCCC1c1c(C)nn(C)c1C` (stereo unspecified), the Percent Effect is -0.979% in experiment [1] and -11% in experiment [2].
The matching figures for `Cc1ccc(Nc2nccc(C3CN(CC(N)=O)C3)n2)nc1`: -1.29% and -33.3%.
The corresponding values for `CN(C)[C@@H]1CCN(C(=O)NC2CCCC2)[C@H]1Cc1cnn(C)c1` are -2.75% and -11.7%.
Regarding `COCCC(=O)N1C[C@@H]2COC[C@]2(COCc2cccnc2)C1`, the Percent Effect in experiment [1] is 2.14%; in experiment [2] it was -6.81%.
